# Laboratory results from ChEMBL document CHEMBL3988442, “University of Dundee, Small-Polar-MMV Screening Library” (2021).
# For some of these results: Entries with a potency or affinity are not part of this list.
# Columns and labels:
# Design in all cases: scale not given: direction of the effect not stated beside the values
# [1] = target: Protein translocase subunit SecA (Escherichia coli (strain K12)) (UniProt P10408); test: Assay to Identify E. coli SecA ATPase Inhibitors; type: functional; conditions: 30 µM
# Sequence of Protein translocase subunit SecA (Escherichia coli (strain K12)) (P10408 whole entry): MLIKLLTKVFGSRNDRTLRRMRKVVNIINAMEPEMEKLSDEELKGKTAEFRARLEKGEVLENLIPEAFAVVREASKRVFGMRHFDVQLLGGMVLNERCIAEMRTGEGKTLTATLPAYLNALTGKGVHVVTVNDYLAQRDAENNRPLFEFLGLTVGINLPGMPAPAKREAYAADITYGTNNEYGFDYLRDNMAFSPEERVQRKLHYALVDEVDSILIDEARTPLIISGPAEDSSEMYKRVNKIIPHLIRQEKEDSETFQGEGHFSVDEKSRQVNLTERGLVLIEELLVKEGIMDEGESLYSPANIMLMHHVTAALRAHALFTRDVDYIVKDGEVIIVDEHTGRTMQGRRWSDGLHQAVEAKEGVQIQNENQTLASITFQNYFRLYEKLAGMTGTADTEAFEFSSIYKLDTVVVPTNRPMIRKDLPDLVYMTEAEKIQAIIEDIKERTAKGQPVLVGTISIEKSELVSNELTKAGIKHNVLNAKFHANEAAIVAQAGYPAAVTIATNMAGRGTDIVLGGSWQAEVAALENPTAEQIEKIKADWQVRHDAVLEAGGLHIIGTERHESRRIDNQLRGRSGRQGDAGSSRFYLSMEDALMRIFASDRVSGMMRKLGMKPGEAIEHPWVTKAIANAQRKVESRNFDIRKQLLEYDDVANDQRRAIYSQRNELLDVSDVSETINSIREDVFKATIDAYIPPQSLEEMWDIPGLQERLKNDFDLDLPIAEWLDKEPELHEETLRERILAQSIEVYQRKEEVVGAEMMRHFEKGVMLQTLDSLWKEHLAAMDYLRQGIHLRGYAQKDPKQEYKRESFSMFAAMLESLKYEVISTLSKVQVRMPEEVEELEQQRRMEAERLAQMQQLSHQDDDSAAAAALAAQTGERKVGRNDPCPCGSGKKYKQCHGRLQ
# [2] = target: T1, Ubiquitin-activating enzyme e1, putative (Leishmania donovani (strain BPK282A1)) (UniProt E9BSI1); test: Leishmania donovani Ubiquitin Activating Enzyme (LdE1); type: functional; conditions: 30 µM
# T1 sequence (whole entry): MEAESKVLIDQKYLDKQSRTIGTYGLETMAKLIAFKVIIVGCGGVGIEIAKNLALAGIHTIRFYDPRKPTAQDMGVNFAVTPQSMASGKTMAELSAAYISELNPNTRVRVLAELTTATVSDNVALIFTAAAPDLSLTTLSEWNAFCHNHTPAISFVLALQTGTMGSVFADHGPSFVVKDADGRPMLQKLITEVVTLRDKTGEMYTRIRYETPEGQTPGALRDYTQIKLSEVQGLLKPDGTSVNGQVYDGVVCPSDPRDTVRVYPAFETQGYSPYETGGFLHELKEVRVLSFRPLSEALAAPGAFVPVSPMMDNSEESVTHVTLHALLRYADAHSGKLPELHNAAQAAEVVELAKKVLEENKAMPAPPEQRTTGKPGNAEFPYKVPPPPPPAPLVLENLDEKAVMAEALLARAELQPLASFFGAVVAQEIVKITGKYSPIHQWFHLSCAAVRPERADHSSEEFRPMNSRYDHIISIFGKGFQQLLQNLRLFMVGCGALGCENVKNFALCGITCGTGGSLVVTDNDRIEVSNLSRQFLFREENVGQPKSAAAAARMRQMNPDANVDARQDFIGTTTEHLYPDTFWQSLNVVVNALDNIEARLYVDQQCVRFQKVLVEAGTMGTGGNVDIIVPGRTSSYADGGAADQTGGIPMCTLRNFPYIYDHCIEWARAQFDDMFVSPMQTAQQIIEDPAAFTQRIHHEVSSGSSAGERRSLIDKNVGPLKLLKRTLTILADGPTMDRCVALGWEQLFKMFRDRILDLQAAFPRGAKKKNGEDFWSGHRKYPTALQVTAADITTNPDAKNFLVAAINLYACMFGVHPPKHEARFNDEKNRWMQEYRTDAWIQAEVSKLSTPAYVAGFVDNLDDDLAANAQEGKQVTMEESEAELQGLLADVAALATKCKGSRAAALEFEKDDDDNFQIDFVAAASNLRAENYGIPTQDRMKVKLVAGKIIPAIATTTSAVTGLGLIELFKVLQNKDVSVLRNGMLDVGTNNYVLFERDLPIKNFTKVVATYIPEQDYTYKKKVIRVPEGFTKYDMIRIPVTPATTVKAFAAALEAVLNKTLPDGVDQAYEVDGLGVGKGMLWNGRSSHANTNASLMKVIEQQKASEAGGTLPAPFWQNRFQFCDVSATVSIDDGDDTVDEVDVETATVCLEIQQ
# [3] = target: AMP-activated protein kinase, AMPK (Homo sapiens) (UniProt P54646+O43741+P54619+Q9UGJ0+Q9Y478+Q13131+Q9UGI9); test: AMP-dependent Kinase enzyme assay. An in vitro enzyme assay that detects ADP turnover that is directly proportional to AMPK activity. This uses naive AMPK that is activated during the assay with MK-8722; type: functional; conditions: 30 µM
# [4] = target: Sialic acid-binding Ig-like lectin 9 (Homo sapiens) (UniProt Q9Y336); test: Hs-Siglec9 ALPHAscreen SOP 20170721; conditions: 10 µM
# Sequence of Sialic acid-binding Ig-like lectin 9 (Homo sapiens) (Q9Y336 whole entry): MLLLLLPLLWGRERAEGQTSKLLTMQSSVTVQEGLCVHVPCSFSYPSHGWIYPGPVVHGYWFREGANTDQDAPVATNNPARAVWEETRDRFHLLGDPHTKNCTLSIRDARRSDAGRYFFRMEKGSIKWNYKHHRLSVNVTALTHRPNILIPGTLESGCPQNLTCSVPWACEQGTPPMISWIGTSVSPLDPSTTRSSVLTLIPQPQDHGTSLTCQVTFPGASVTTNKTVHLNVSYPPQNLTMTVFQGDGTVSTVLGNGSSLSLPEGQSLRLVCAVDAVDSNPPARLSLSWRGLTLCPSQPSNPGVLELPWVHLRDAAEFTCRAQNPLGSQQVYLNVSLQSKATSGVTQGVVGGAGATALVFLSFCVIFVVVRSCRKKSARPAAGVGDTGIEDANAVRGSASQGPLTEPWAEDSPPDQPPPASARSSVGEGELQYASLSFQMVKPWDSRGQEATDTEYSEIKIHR
# [5] = tested on: Trypanosoma cruzi; test: Trypanosoma cruzi phosphomannomutase and mannose-1-phosphate guanylyltransferase assay; type: functional; conditions: 10 µM
# [6] = target: T2, Arginase-2, mitochondrial (Homo sapiens) (UniProt P78540); test: in vitro enzyme assay to detect the production of urea directly proportional to the activity of Arginase II; type: functional; conditions: 33.3 µM; further: in the data most compounds retested in dose-response had high values
# T2 sequence (whole entry): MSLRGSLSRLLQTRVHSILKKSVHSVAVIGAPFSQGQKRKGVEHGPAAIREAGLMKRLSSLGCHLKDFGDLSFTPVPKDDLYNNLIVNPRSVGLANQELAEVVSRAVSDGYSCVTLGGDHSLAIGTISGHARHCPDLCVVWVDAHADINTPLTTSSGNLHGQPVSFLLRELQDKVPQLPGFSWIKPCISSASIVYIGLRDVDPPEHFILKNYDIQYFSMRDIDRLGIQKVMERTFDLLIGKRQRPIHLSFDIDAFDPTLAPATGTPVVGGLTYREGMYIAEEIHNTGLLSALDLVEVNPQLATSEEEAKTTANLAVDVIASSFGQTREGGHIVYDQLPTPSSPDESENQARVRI
# [7] = target: T3, Proteasome subunit beta (Trypanosoma cruzi) (UniProt O96673); test: Trypanosoma cruzi proteasome chymotrypsin-like activity (TcProtChymo) assay.; further: in the data most compounds retested in dose-response had high values; type: functional; conditions: 9.37 µM
# T3 sequence (whole entry): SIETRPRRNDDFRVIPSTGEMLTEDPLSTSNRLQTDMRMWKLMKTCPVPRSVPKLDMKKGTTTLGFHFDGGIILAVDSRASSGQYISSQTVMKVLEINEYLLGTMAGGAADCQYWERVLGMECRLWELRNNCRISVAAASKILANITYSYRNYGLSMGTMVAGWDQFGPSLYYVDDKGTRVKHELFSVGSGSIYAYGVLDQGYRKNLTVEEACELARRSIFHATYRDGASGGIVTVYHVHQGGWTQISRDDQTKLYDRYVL
# [8] = species on record: Homo sapiens; test: To identify inhibition of the IFN signalling (Jak-Stat) pathway via expression of an eGFP reporter gene under the control of an IFN-stimulated response element (ISRE) containing MxA promoter.; type: functional; conditions: 30 µM
# [9] = target: T4, Tyrosyl-tRNA synthetase, putative (Trypanosoma cruzi (strain CL Brener)) (UniProt Q4DSP6); test: Trypanosoma cruzi tyrosyl tRNA synthetase (TcYRS) _High Tyrosine SOP; type: functional; conditions: 30 µM; further: in the data most compounds retested in dose-response had high values
# T4 sequence (whole entry): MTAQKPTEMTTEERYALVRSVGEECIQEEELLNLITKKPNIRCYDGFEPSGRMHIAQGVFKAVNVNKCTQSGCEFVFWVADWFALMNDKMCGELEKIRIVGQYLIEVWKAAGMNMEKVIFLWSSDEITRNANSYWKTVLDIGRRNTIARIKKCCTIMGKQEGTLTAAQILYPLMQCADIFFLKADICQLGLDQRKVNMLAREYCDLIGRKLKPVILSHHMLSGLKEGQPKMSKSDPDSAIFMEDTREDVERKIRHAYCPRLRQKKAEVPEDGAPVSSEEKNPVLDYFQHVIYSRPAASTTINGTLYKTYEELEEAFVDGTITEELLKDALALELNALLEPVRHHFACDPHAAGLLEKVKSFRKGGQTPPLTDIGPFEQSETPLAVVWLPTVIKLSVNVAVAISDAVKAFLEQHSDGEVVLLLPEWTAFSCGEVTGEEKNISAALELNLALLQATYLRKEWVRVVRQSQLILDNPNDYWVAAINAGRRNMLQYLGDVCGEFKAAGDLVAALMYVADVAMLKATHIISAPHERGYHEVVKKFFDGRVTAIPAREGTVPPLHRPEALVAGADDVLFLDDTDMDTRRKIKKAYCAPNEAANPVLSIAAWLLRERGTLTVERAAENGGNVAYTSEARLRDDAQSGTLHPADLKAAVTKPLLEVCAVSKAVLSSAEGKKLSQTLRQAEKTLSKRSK
# [10] = target: T4, Tyrosyl-tRNA synthetase, putative (Trypanosoma cruzi (strain CL Brener)); test: Trypanosoma cruzi tyrosyl tRNA synthetase (TcYRS) SOP; type: functional; conditions: 30 µM
# [11] = target: Chromo domain-containing protein 1 (Saccharomyces cerevisiae (strain ATCC 204508 / S288c) (Baker's yeast)) (UniProt P32657); test: ScCHD-1 Enzyme Inhibition Assay; type: functional; conditions: 30 µM; further: in the data most compounds retested in dose-response had high values
# Sequence of Chromo domain-containing protein 1 (Saccharomyces cerevisiae (strain ATCC 204508 / S288c) (Baker's yeast)) (P32657 whole entry, the tested form may be a part): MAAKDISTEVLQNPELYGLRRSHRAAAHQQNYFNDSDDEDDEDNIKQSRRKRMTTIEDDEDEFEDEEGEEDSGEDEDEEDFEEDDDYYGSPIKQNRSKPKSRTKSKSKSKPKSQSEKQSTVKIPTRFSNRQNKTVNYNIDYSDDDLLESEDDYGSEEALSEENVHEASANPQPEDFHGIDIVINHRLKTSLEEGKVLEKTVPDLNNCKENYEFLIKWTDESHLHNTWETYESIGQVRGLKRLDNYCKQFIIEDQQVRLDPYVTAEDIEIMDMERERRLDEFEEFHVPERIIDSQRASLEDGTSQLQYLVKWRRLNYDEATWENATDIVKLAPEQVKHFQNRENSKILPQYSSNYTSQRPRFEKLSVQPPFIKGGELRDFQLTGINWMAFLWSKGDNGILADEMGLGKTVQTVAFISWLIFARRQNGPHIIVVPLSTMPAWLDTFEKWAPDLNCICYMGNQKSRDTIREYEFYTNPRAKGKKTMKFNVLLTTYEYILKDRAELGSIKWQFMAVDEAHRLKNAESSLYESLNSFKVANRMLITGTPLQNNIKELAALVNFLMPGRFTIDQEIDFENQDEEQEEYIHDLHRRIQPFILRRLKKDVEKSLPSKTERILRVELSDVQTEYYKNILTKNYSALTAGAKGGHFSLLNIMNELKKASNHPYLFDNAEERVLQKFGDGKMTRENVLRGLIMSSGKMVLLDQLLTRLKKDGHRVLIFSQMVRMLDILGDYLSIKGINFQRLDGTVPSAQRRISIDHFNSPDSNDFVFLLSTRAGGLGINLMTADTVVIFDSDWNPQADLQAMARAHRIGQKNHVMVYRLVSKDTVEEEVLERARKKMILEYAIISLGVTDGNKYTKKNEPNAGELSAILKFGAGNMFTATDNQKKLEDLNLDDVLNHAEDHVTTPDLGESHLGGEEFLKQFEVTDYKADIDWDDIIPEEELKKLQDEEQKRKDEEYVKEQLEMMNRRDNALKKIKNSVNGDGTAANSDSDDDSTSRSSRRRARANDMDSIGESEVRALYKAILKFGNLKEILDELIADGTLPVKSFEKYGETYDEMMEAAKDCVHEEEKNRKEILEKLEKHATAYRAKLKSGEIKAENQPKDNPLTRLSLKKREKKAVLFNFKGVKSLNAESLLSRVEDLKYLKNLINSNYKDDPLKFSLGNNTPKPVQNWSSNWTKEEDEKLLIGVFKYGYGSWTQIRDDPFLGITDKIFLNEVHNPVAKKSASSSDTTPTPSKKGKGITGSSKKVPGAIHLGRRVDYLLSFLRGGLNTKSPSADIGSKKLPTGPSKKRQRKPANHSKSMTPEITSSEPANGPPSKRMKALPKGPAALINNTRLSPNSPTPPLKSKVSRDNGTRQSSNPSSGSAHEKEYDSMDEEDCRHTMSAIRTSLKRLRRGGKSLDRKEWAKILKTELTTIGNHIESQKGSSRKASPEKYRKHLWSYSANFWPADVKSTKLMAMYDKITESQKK
smiles,measurement,setting,value
CC(OCC1CC1)C(=O)N1CCCN(Cc2cnn(C)c2)CC1 (stereo not drawn),Percent Effect,[1],1.55%
same,Percent Effect,[2],31.6%
same,Percent Effect,[3],-0.358%
same,Percent Effect,[4],-2.42%
same,Percent Effect,[5],-1.95%
same,Percent Effect,[6],-9.25%
same,Percent Effect,[7],21.6%
same,Percent Effect,[8],6.99%
same,Percent Effect,[9],5.21%
same,Percent Effect,[10],17.7%
same,Percent Effect,[11],-21.4%
CCCC(=O)NCc1cc(Br)c(OC)c(OC)c1,Percent Effect,[1],-2.9%
same,Percent Effect,[2],8%
same,Percent Effect,[3],-3.19%
same,Percent Effect,[4],14.4%
same,Percent Effect,[5],6.72%
same,Percent Effect,[6],15.6%
same,Percent Effect,[7],5.41%
same,Percent Effect,[8],25.5%
same,Percent Effect,[9],2.73%
same,Percent Effect,[10],13.6%
same,Percent Effect,[11],-8.52%
CN(Cc1ccco1)[C@@H]1CN(C(=O)c2ccnnc2)C[C@@H]2CCCO[C@@H]21,Percent Effect,[1],-2.86%
same,Percent Effect,[2],2.74%
same,Percent Effect,[3],-3.12%
same,Percent Effect,[4],2.33%
same,Percent Effect,[5],4.76%
same,Percent Effect,[6],2.4%
same,Percent Effect,[7],0.77%
same,Percent Effect,[8],-17.3%
same,Percent Effect,[9],2.08%
same,Percent Effect,[10],8.64%
same,Percent Effect,[11],1.23%
O=C(NCCOc1ncc(Cl)cc1Cl)c1ccncc1,Percent Effect,[1],-9.07%
same,Percent Effect,[2],0%
same,Percent Effect,[3],3.95%
same,Percent Effect,[4],4.2%
same,Percent Effect,[5],-5.27%
same,Percent Effect,[6],-1.67%
same,Percent Effect,[7],9.72%
same,Percent Effect,[8],14.8%
same,Percent Effect,[9],7.92%
same,Percent Effect,[10],8.54%
same,Percent Effect,[11],-3.07%
Cc1ccn(-c2ccc(C(=O)N3CCCC(C(N)=O)C3)cc2)n1 (stereo not drawn),Percent Effect,[1],-6.07%
same,Percent Effect,[2],10.1%
same,Percent Effect,[3],-10.5%
same,Percent Effect,[4],3.7%
same,Percent Effect,[5],-5%
same,Percent Effect,[6],-1.9%
same,Percent Effect,[7],5.16%
same,Percent Effect,[8],28.1%
same,Percent Effect,[9],0.493%
same,Percent Effect,[10],8.86%
same,Percent Effect,[11],-4.17%
O=C(NCCCn1cccn1)N1CCCC1c1ccncc1 (stereo not drawn),Percent Effect,[1],-5.24%
same,Percent Effect,[2],2.67%
same,Percent Effect,[3],-0.283%
same,Percent Effect,[4],0.781%
same,Percent Effect,[5],-6.13%
same,Percent Effect,[6],-1.56%
same,Percent Effect,[7],15.3%
same,Percent Effect,[8],25.4%
same,Percent Effect,[9],0.546%
same,Percent Effect,[10],1.24%
same,Percent Effect,[11],-6.79%
CSC(C)(C)CNC(=O)NCCC1CCN(C)CC1,Percent Effect,[1],-2.34%
same,Percent Effect,[2],2.67%
same,Percent Effect,[3],-5.7%
same,Percent Effect,[4],-5.29%
same,Percent Effect,[5],0.487%
same,Percent Effect,[6],-1.56%
same,Percent Effect,[7],2.96%
same,Percent Effect,[8],11.5%
same,Percent Effect,[9],1.64%
same,Percent Effect,[10],6.17%
same,Percent Effect,[11],1.16%
CCc1nnc2n1CCN(C(=O)c1ccc(-c3ccco3)nc1C)C2,Percent Effect,[1],-6.22%
same,Percent Effect,[2],17.7%
same,Percent Effect,[3],-3.04%
same,Percent Effect,[4],13.8%
same,Percent Effect,[5],5.57%
same,Percent Effect,[6],-2.28%
same,Percent Effect,[7],12.5%
same,Percent Effect,[8],2.35%
same,Percent Effect,[9],10.3%
same,Percent Effect,[10],16.5%
same,Percent Effect,[11],-9.52%
